According to the supplement of paper PMC8728848:
The full list was thinned out, with the strongest signals kept by preference.

Key:
Test in all cases: glycan array binding signal (z-score within array); higher = stronger binding
Settings in all cases: glycan notation: IUPAC condensed, linker removed
[1] = target: Fuc(a1-2)Gal(b1-3)GlcNAc(b1-2)Man(a1-3)[Fuc(a1-2)Gal(b1-3)GlcNAc(b1-2)Man(a1-6)]Man(b1-4)GlcNAc(b1-4)GlcNAc
Method in brief: (§1)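 The Consortium for Functional Glycomics database supplied 3228 glycan arrays, of which those lacking an available protein sequence were dropped. The binding signal, a within-array Z-score, was averaged across arrays of the same protein sequence and across linkers. Negative scores can be read as non-binding.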

[2] = target: Fuc(a1-2)Gal(b1-3)GlcNAc(b1-3)[Fuc(a1-2)Gal(b1-3)GlcNAc(b1-6)]GalNAc
Method in brief: as §1

[3] = target: Fuc(a1-2)Gal(b1-4)GlcNAc(b1-3)Gal(b1-4)GlcNAc(b1-2)Man(a1-3)[Fuc(a1-2)Gal(b1-4)GlcNAc(b1-3)Gal(b1-4)GlcNAc(b1-2)Man(a1-6)]Man(b1-4)GlcNAc(b1-4)GlcNAc
Method in brief: as §1

[4] = target: Fuc(a1-2)Gal(b1-4)GlcNAc(b1-3)[Fuc(a1-2)Gal(b1-4)GlcNAc(b1-6)]GalNAc
Method in brief: as §1

[5] = target: Fuc(a1-2)Gal(b1-4)GlcNAc6S
Method in brief: as §1

[6] = target: Fuc(a1-2)Gal6S(b1-3)GlcNAc6S
Method in brief: as §1

[7] = target: Fuc(a1-2)[GalNAc(a1-3)]Gal(b1-4)GlcNAc(b1-6)GalNAc
Method in brief: as §1

[8] = target: Fuc(a1-2)[GalNAc(a1-3)]Gal(b1-4)[Fuc(a1-3)]GlcNAc(b1-3)GalNAc
Method in brief: as §1

[9] = target: Fuc(a1-3)GlcNAc
Method in brief: as §1

[10] = target: Fuc(a1-3)[Gal(b1-4)]Glc6S
Method in brief: as §1

[11] = target: Fuc(a1-3)[Gal(b1-4)]GlcNAc6S
Method in brief: as §1

[12] = target: Fuc(a1-3)[Gal3S(b1-4)]GlcNAc6S
Method in brief: as §1

[13] = target: Gal(a1-3)Gal(b1-4)[Fuc(a1-3)]GlcNAc
Method in brief: as §1

[14] = target: Gal(b1-3)GalNAc
Method in brief: as §1

[15] = target: Gal(b1-3)GalNAc(a1-3)[Fuc(a1-2)]Gal(b1-4)Glc
Method in brief: as §1

[16] = target: Gal(b1-3)GlcNAc(b1-2)Man(a1-3)[Gal(b1-3)GlcNAc(b1-2)Man(a1-6)]Man(b1-4)GlcNAc(b1-4)GlcNAc
Method in brief: as §1

[17] = target: Gal(b1-3)GlcNAc(b1-3)Gal(b1-4)GlcNAc
Method in brief: as §1

[18] = target: Gal(b1-3)GlcNAc(b1-3)Gal(b1-4)GlcNAc(b1-2)[Gal(b1-3)GlcNAc(b1-3)Gal(b1-4)GlcNAc(b1-6)]Man(a1-6)[Gal(b1-3)GlcNAc(b1-3)Gal(b1-4)GlcNAc(b1-2)Man(a1-3)]Man(b1-4)GlcNAc(b1-4)[Fuc(a1-6)]GlcNAc
Method in brief: as §1

[19] = target: Gal(b1-3)GlcNAc(b1-6)[Gal(b1-3)]GalNAc
Method in brief: as §1

[20] = target: Gal(b1-3)GlcNAc6S
Method in brief: as §1

[21] = target: Gal(b1-3)[Neu5Ac(b2-6)]GalNAc
Method in brief: as §1

[22] = target: Gal(b1-4)GlcNAc(b1-2)Man(a1-6)[GlcNAc(b1-2)Man(a1-3)]Man(b1-4)GlcNAc(b1-4)GlcNAc
Method in brief: as §1

[23] = target: Gal(b1-4)GlcNAc(b1-3)Gal(b1-4)GlcNAc(b1-3)Gal(b1-4)GlcNAc(b1-2)Man(a1-3)[Gal(b1-4)GlcNAc(b1-3)Gal(b1-4)GlcNAc(b1-3)Gal(b1-4)GlcNAc(b1-2)Man(a1-6)]Man(b1-4)GlcNAc(b1-4)GlcNAc
Method in brief: as §1

[24] = target: Gal(b1-4)GlcNAc(b1-3)Gal(b1-4)GlcNAc(b1-3)Gal(b1-4)GlcNAc(b1-3)Gal(b1-4)GlcNAc(b1-2)Man(a1-3)[Gal(b1-4)GlcNAc(b1-3)Gal(b1-4)GlcNAc(b1-3)Gal(b1-4)GlcNAc(b1-3)Gal(b1-4)GlcNAc(b1-2)Man(a1-6)]Man(b1-4)GlcNAc(b1-4)[Fuc(a1-6)]GlcNAc
Method in brief: as §1

[25] = target: Gal(b1-4)GlcNAc(b1-3)Gal(b1-4)GlcNAc(b1-3)Gal(b1-4)GlcNAc(b1-3)Gal(b1-4)GlcNAc(b1-2)[Gal(b1-4)GlcNAc(b1-3)Gal(b1-4)GlcNAc(b1-3)Gal(b1-4)GlcNAc(b1-3)Gal(b1-4)GlcNAc(b1-6)]Man(a1-6)[Gal(b1-4)GlcNAc(b1-3)Gal(b1-4)GlcNAc(b1-3)Gal(b1-4)GlcNAc(b1-3)Gal(b1-4)GlcNAc(b1-2)Man(a1-3)]Man(b1-4)GlcNAc(b1-4)[Fuc(a1-6)]GlcNAc
Method in brief: as §1

[26] = target: Gal(b1-4)GlcNAc(b1-3)GalNAc
Method in brief: as §1

[27] = target: Gal(b1-6)Gal
Method in brief: as §1

B1: Agalectin (Anopheles gambiae) (protein)
chain: MSNRPFTAKFPRYPENGDEVFIRGKLKDDAKSFSVNFCLPRPAQVAEHQTPPYIALHFKTIYDERDDTSRVVLNWKNLQWQQEEVLDNYWHVDRSQTFRVVFRLHEDCIKVFVNSVDHPPDYQFPVQLPLDQIESIELWDDVEHVEEISFRYDNGNSY
glycan array binding signal (z-score) [1]: 5.71 | glycan array binding signal (z-score) [2]: 4.19 | glycan array binding signal (z-score) [3]: -0.148 | glycan array binding signal (z-score) [4]: -0.321 | glycan array binding signal (z-score) [5]: -0.769 | glycan array binding signal (z-score) [6]: -0.208 | glycan array binding signal (z-score) [7]: 0.074 | glycan array binding signal (z-score) [8]: -0.12 | glycan array binding signal (z-score) [9]: -1.07 | glycan array binding signal (z-score) [10]: -0.632 | glycan array binding signal (z-score) [11]: 0.34 | glycan array binding signal (z-score) [12]: -0.759 | glycan array binding signal (z-score) [13]: -0.066 | glycan array binding signal (z-score) [14]: -0.47 | glycan array binding signal (z-score) [15]: -0.559 | glycan array binding signal (z-score) [16]: 1.66 | glycan array binding signal (z-score) [17]: -0.854 | glycan array binding signal (z-score) [18]: 3.14 | glycan array binding signal (z-score) [19]: -1.37 | glycan array binding signal (z-score) [20]: -1.14 | glycan array binding signal (z-score) [21]: 0.408 | glycan array binding signal (z-score) [22]: -0.688 | glycan array binding signal (z-score) [23]: 2.89 | glycan array binding signal (z-score) [24]: 3.26 | glycan array binding signal (z-score) [25]: -0.07 | glycan array binding signal (z-score) [26]: -0.509 | glycan array binding signal (z-score) [27]: -1.18
